High-throughput results: PubChem, NMMLSC
Sampled rows, rich in hits. Any-hit rate of the full collection: about 1.2%.
LAP4 TOR yeast: yeast TOR pathway LAP4-GFP modulation; S. cerevisiae LAP4-GFP multiplex, flow cytometry GFP, 3 h; median GFP as percent of DMSO wells; GFP response vs DMSO, % at 10 µM; hit rate 0.34% among 320,000;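 active = GFP response vs DMSO above a set limit, about the screen mean plus 3 SD, cut at about 150% in these data; inconclusive = under 70 cell events counted for the yeast strain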
RPL19A TOR yeast: alters RPL19A-GFP fluorescence in TOR pathway yeast screen; S. cerevisiae RPL19A-GFP strain, flow cytometry, 3 h; active compounds read low; percent response vs DMSO, % at 10 µM; hit rate 0.3% among 330,000; AID 2025;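 active = percent response vs DMSO below 50%; inconclusive = fewer than 70 events counted for the yeast strain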;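 also: median channel GFP fluorescence of the barcoded RPL19A-GFP strain; lower means less RPL19A-GFP as with rapamycin TOR inhibition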
AGP1 TOR yeast: yeast TOR pathway AGP1-GFP modulation; S. cerevisiae AGP1-GFP multiplex flow cytometry, 3 h; GFP as percent of DMSO wells; GFP response vs DMSO, % at 10 µM; hit rate 0.02% among 320,000;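 active = GFP response relative to DMSO above a set limit, near screen average plus 3 SD, cut at about 150% in these data; inconclusive = fewer than 70 cells counted for the yeast strain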;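 also: median GFP channel fluorescence of the gated AGP1 strain per well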
CIT2-GFP yeast: modulators of TOR pathway CIT2-GFP in S. cerevisiae | S. cerevisiae CIT2-GFP strain, flow cytometry, 3 h; 100 means same as DMSO wells | GFP response vs DMSO, % at 10 µM | hit rate 0.065% among 320,000 | AID 2029;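 active = GFP response relative to DMSO above a set limit, near the screen mean plus 3 SD, cut at about 150% in these data; inconclusive = Fewer than 70 cells measured for a yeast strain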;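 also: ratio of well median GFP fluorescence to mean of DMSO wells on the plate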
DSG3 Ab inh: human desmoglein-3 autoantibody binding inhibition; DSG3-coupled beads, scFv-anti-DSG3-GFP binding, flow cytometry; active compounds read low; AID 588358; binding (percent of control), % at 10 µM; P32926; hit rate 0.48% among 310,000;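 active = binding more than 3 SD below its plate's average and above zero; inconclusive = below that plate limit but binding exactly zero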;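 also: hits lower antibody fragment binding to DSG3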
Target sequence (P32926 whole entry, looked up, the tested form may be a part): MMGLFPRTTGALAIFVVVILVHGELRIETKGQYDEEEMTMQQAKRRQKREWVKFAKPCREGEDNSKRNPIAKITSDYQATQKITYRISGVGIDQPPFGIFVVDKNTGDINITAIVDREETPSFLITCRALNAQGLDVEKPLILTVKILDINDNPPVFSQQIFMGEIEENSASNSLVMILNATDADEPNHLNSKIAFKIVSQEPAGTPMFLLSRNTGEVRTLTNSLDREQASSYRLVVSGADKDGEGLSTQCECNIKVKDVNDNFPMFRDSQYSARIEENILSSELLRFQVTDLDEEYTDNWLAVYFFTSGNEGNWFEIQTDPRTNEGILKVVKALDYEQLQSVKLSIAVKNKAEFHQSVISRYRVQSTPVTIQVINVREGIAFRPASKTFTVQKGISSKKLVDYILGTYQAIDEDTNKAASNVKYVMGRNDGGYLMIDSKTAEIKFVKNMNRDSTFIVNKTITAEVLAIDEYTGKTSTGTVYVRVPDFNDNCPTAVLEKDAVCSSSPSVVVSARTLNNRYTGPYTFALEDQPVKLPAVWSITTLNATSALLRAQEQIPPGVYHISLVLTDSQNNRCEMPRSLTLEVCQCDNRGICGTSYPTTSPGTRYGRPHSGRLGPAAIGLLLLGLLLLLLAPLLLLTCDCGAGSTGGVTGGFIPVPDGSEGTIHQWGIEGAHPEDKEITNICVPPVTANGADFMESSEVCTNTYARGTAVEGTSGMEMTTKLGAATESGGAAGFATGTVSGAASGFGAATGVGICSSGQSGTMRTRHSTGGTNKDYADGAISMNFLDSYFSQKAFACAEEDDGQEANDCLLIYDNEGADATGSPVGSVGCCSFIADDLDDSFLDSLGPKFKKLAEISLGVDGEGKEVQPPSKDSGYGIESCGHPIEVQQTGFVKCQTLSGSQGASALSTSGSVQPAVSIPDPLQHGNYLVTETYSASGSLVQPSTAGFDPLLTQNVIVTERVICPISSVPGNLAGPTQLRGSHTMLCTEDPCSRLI
MEP2 TOR yeast: yeast TOR pathway MEP2-GFP modulation. AID 2016. GFP response vs DMSO, % at 10 µM. S. cerevisiae MEP2-GFP strain, flow cytometry GFP, 3 h; 100% = DMSO control level. hit rate 0.51% among 330,000;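 active = GFP response versus DMSO above a set limit, roughly screen mean plus 3 SD, cut at about 180% in these data; inconclusive = fewer than 70 cells counted for a yeast strain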;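 also: median GFP fluorescence of the barcode-gated MEP2-GFP cells per well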
Large screens that a line does not name were inactive; [ ] = dose if it differs, or a comment.

Cc1ccc2c(cnn2C(=O)CCCC(=O)NCc2ccc(F)cc2)c1	none
NC(=O)c1cccc(-c2noc(-c3ccccc3F)n2)c1	CIT2-GFP yeast inconclusive, MEP2 TOR yeast 203[may fluoresce violet]
CCN(CC)c1ccc(/C=C/C(=O)C2C(=O)C=C(C)OC2=O)cc1 (configuration not stated)	LAP4 TOR yeast 429[may fluoresce violet], CIT2-GFP yeast inconclusive, MEP2 TOR yeast 462[may fluoresce violet]
Cc1cc(Cl)ccc1N=c1ssnc1Cl	LAP4 TOR yeast 157, DSG3 Ab inh 53
CCN(CC(=O)Nc1c(F)cccc1F)C(=O)/C=C/c1ccc2ccccc2n1	DSG3 Ab inh 77
CN(CCO)S(=O)(=O)c1ccc2c(c1)C(=NNC(N)=O)c1cc(S(=O)(=O)N(C)CCO)ccc1-2	DSG3 Ab inh -5.9
CCN1CCN(C(CNS(=O)(=O)c2ccccc2)c2cccnc2)CC1 (configuration not stated)	none
c1ccc(-c2nc(N3CCN(c4ccccc4)CC3)nc(-n3ccnc3)n2)cc1	CIT2-GFP yeast inconclusive, MEP2 TOR yeast 243[may fluoresce violet]
Cc1ccc(S(=O)(=O)c2cc3c(=O)n4ccccc4nc3n(CCCN3CCOCC3)c2=N)cc1C	RPL19A TOR yeast 41[may fluoresce violet], AGP1 TOR yeast inconclusive, CIT2-GFP yeast inconclusive
COc1ccc(-c2cc(C)no2)cc1S(=O)(=O)Nc1cccc(CN2CCCC2)c1	none
O=C(O)c1cccc(NC(=O)c2ccc3c(c2)C(=O)N(c2ccccc2)C3=O)c1	AGP1 TOR yeast inconclusive, CIT2-GFP yeast inconclusive, MEP2 TOR yeast 376[may fluoresce violet]
Cn1c(SCC(=O)NC2CCCCC2)nnc1-c1cc2cc(Cl)ccc2o1	DSG3 Ab inh 64
CN1C2=CC=CC=CC2=[N+](C)C12C=CC(=[N+]([O-])[O-])C=C2[N+](=O)[O-] (configuration not stated)	DSG3 Ab inh 76
Brc1ccc2c(c1)OCCOCCOc1cc(Br)ccc1OCCOCCOCCO2	LAP4 TOR yeast 219
COc1ccc(NC(=O)CSc2nc(N3CCCCC3)nc(N3CCCCC3)n2)cc1	DSG3 Ab inh 88 (no result: RPL19A TOR yeast)
CC1CCN(c2nc3c(N)ncnc3n2[C@@H]2O[C@H](CO)[C@@H](O)[C@H]2O)CC1	none
COc1ccc2c(c1)c(N=NC(N)=S)c(O)n2CC(=O)c1ccccc1	DSG3 Ab inh 59
O=[N+]([O-])c1ccc(N2N=C(c3ccccc3)CC2c2ccccc2O)cc1 (configuration not stated)	CIT2-GFP yeast inconclusive, MEP2 TOR yeast 299[may fluoresce violet]
C[C@H]1COC(=O)[C@@H](Cc2ccc(F)cc2)CC/C=C/C[C@@H](CC(=O)N(CCO)Cc2ccccc2)C(=O)N1	DSG3 Ab inh 80
CCC(=O)Oc1ccc(C(=O)Nc2cccc(C(=O)NC(C)(C)C)c2)cc1	DSG3 Ab inh 87
CN(C)Cc1cc(C(C)(C)C)cc(C(C)(C)C)c1O	none
CCOC(=O)C1=C(N)n2c(s/c(=C\c3cccnc3)c2=O)=C(C(=O)OC)C1c1cccnc1 (configuration not stated)	DSG3 Ab inh 88
O=C(/C=C/c1ccccc1)Nc1cccc(C(=O)NCCCCc2ccccc2)c1	none (no result: LAP4 TOR yeast, RPL19A TOR yeast, AGP1 TOR yeast, CIT2-GFP yeast, MEP2 TOR yeast)
CCc1nc2c(c(=O)[nH]1)C1(CCCC1)Cc1ccccc1-2	none
Cc1ccc(S(=O)(=O)N2C[C@H]3n4c(=O)ccc(=O)n4C[C@H](OC(=O)Nc4c(C)noc4C)[C@@]3(O)C2)cc1	DSG3 Ab inh 92 (no result: LAP4 TOR yeast, RPL19A TOR yeast, AGP1 TOR yeast, CIT2-GFP yeast, MEP2 TOR yeast)
COCc1cc(C)n(CC(=O)Nc2ccc(Cl)cc2Cl)c(=O)c1C#N	DSG3 Ab inh -3.1
CN(C)Cc1nc2ccccc2c(=O)n1Cc1nc(-c2cccc([N+](=O)[O-])c2)cs1	none
CCOC(=O)N1CCc2c(sc(NC(C)=O)c2C(N)=O)C1	none
N=c1c(S(=O)(=O)c2ccc(Cl)cc2)cc2c(=O)n3ccccc3nc2n1CCN1CCOCC1	none (no result: CIT2-GFP yeast)
Cc1cccc(Nc2nc(N)c([N+](=O)[O-])c(NCc3ccco3)n2)c1	none
CC(C)C1N=C(c2ccc3c(c2)OCO3)CC(c2ccccc2O)N1 (configuration not stated)	none
CN(C)S(=O)(=O)c1ccc2c(c1)C(=NNC(N)=O)c1cc(S(=O)(=O)N(C)C)ccc1-2	none
Cc1cc(NC(=O)Cn2cc(C(F)(F)F)cc(Cl)c2=O)no1	CIT2-GFP yeast inconclusive, MEP2 TOR yeast 224[may fluoresce violet]
CCc1ccc(N(C(C)=O)c2nc(CCl)cs2)cc1	DSG3 Ab inh 87
[O-]/C(=C(\C(=S)NCc1ccccc1)[n+]1ccccc1)c1ccc(Cl)cc1	none (no result: CIT2-GFP yeast)
O=C1C=C(N2CCN(c3ccccn3)CC2)C(=O)c2c(O)ccc(O)c21	none (no result: LAP4 TOR yeast, RPL19A TOR yeast, AGP1 TOR yeast, CIT2-GFP yeast, MEP2 TOR yeast)
CC(=O)N(Cc1ccc(Cl)cc1)c1cnccn1	AGP1 TOR yeast inconclusive, CIT2-GFP yeast inconclusive, MEP2 TOR yeast 293[may fluoresce violet]
CCCc1cc(=O)[nH]c(SCC(=O)N2CCN(S(=O)(=O)c3ccccc3)CC2)n1	none
O=C(Nc1ccc(C(F)(F)F)cc1-c1ccccc1)c1ccccc1	DSG3 Ab inh 65
CCOCCCn1c(=N)c(S(=O)(=O)c2ccccc2)cc2c(=O)n3cc(C)ccc3nc21	CIT2-GFP yeast inconclusive, MEP2 TOR yeast 176[may fluoresce violet]
CCc1ccc(CNC(=O)CCC(=O)n2ncc3cc(C)ccc32)cc1	DSG3 Ab inh 77
CCOCCCN(C)C1CCN(C(=O)c2oc3ccccc3c2NC(=O)c2ccc(F)cc2)CC1	RPL19A TOR yeast 16[may fluoresce violet], AGP1 TOR yeast inconclusive, CIT2-GFP yeast inconclusive
COc1cc(CNC[C@H]2O[C@@H](n3cc(C)c(=O)[nH]c3=O)C[C@@H]2O)ccc1OCc1cccc(Cl)c1	none (no result: LAP4 TOR yeast, RPL19A TOR yeast, AGP1 TOR yeast, CIT2-GFP yeast, MEP2 TOR yeast)
Cc1ccc(/C=N/NC(=O)c2nnn(-c3nonc3N)c2CSc2ccccc2)o1	none
CC1CCCC(NC(=O)CSc2nnc(-c3cccnc3)o2)C1C (configuration not stated)	none (no result: LAP4 TOR yeast, RPL19A TOR yeast, AGP1 TOR yeast, CIT2-GFP yeast, MEP2 TOR yeast)
CN(C)N=C1c2cc(S(=O)(=O)N(C)C)ccc2-c2ccc(S(=O)(=O)N(C)C)cc21	none
Cc1nc(SCc2nc3ccccc3[nH]2)c2oc3cc([N+](=O)[O-])ccc3c2n1	none
O=C(COC(=O)c1ccco1)Nc1ccc2c(c1)OCO2	none
Cn1c(=NC(=O)c2ccccc2[N+](=O)[O-])sc2cc(S(C)(=O)=O)ccc21	DSG3 Ab inh 86
Cc1ccc(S(=O)(=O)N2C[C@H]3[C@H]4C(=O)N(c5ccccc5)C(=O)[C@H]4C[C@H](OC(=O)Nc4c(C)noc4C)[C@@]3(O)C2)cc1	none (no result: LAP4 TOR yeast, RPL19A TOR yeast, AGP1 TOR yeast, CIT2-GFP yeast, MEP2 TOR yeast)
CC(=O)c1ccc2c(c1)OCCOCCOCCO2	RPL19A TOR yeast 47[may fluoresce violet], AGP1 TOR yeast inconclusive, CIT2-GFP yeast inconclusive, MEP2 TOR yeast 575[may fluoresce violet]
COc1ccc(-c2nnc3c4ccccc4c(C)nn23)cc1	none
CCOc1cc2c(cc1/C=C/C(=O)O)OC(C)C2 (configuration not stated)	CIT2-GFP yeast inconclusive, MEP2 TOR yeast 607[may fluoresce violet]
COC(=O)c1ccc(/C=C(\C#N)c2nc3ccccc3s2)cc1	none
CSc1sc(C(=O)NCC2CC2)c2c1S(=O)(=O)N(C)c1ccccc1-2	DSG3 Ab inh 93
Cc1ccc(CC2CC(=O)N(Cc3ccco3)C2=O)cc1 (configuration not stated)	LAP4 TOR yeast 191
CSc1nnc(C(C)c2ncc(C(F)(F)F)cc2Cl)n1C (configuration not stated)	none
